Bioassay records (PubChem)
The list is not random: actives were taken first. Their share in the collection is about 5.4%.
PHOSPHO1 block: inhibitors of human PHOSPHO1 phosphatase; Q8TCT1; recombinant PHOSPHO1, absorbance phosphatase assay; inhibition, % at 13.3 µM; 290,000 tested, 1.1% active; AID 1565; in the data active means inhibition above about 60%
APOBEC3A inh: human APOBEC3A DNA deaminase inhibition; AID 493011; inhibition, % at 20 µM; P31941; 330,000 tested, 0.41% active; recombinant A3A, FAM/TAMRA ssDNA deamination fluorescence;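 active means at least 40% inhibition at 20 µM here, with at most 30% in a related deaminase screen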
Target sequence (P31941 whole entry, looked up): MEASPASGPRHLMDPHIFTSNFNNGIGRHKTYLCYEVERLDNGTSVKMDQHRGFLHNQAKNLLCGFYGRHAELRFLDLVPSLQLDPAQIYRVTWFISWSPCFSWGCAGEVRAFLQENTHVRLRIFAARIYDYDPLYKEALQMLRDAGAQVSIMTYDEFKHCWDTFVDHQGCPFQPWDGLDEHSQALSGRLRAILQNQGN
aDG glyco up: increases alpha dystroglycan glycosylation. 360,000 tested, 0.22% active. Pro5-aDG cells, alpha-DG glycosylation AlphaScreen (IIH6); 0% Pro5, 100% B10-LARGE cell signal. activation, % at 10 µM;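 active means activation of at least 8% versus controls, or a plate z-score of at least 8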;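 further: Pro5 are CHO cells carrying HIG-tagged alpha-DG that lacks glycosylation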
ALR H2O2 inh: blocks human ALR sulfhydryl oxidase activity | P55789 | purified ALR, DTT oxidation, H2O2 HRP-luminol luminescence | inhibition, % (concentration not given with the values) | 290,000 tested, 3.8% active | AID 485317;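 active means mean replicate inhibition above about 79%, with every replicate also reaching it, limit read from the data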
Target sequence (P55789 whole entry, looked up): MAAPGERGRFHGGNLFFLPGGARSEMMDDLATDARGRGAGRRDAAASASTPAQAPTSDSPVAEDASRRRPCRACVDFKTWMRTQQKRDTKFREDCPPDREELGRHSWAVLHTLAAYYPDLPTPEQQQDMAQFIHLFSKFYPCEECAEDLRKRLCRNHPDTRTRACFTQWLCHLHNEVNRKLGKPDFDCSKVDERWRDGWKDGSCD
A3G deaminase: blocks human APOBEC3G single-stranded DNA deamination | Q9HC16 | recombinant A3G, ssDNA deamination FAM/TAMRA fluorescence | inhibition, % at 20 µM | 330,000 tested, 0.28% active | AID 493012;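 active means inhibition of at least 40% at 20 µM, with no more than 30% in the related APOBEC3A deaminase screen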
rCAG binder: molecules binding r(CAG) RNA repeats; r(CAG) RNA repeat, TO-PRO-1 dye displacement fluorescence; inhibition, % at 3 µM; 370,000 tested, 1.3% active;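 active means inhibition above the plate cutoff, the mean of all test compounds on that plate plus 3 SD, cut at about 35% in these data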;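 further: higher means more dye released from RNA so lower well fluorescence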
APOBEC3G confirm: APOBEC3G (human) deaminase inhibition, confirmed. inhibition, % at 20 µM. 890 tested, 72% active. shares compounds with A3G deaminase. AID 493152. recombinant A3G ssDNA deaminase, UDG/FAM-TAMRA fluorescence;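 active means inhibition reaching a set limit in any replicate at 20 µM, the limit being 80% of the first screen's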
UDG A3G counter: inhibits E. coli UDG, flagging false APOBEC3G inhibitors; shares compounds with A3G deaminase; UDG counterscreen, FAM/TAMRA oligo fluorescence; inhibition, % at 20 µM; 710 tested, under 10 active; AID 504715;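 active means compounds giving 40% or more inhibition at 20 µM in any one of the three replicates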;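 further: inhibitors lower the FAM signal released by uracil excision and alkaline cleavage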
Target sequence (P12295 whole entry, looked up): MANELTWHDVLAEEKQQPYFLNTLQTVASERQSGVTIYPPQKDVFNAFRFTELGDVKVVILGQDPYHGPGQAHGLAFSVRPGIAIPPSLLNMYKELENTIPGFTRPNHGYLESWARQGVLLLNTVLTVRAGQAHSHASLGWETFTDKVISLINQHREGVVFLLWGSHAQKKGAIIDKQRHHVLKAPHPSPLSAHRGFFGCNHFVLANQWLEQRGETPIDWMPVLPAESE
Hits are given with their value.

How did O=C(c1cc(Cl)cc(Cl)c1)N1CCC(Oc2cccnc2)CC1 do in these assays?
rCAG binder: inactive

Results for O=C(c1ccc(Cn2cnnn2)cc1)N1CCCC(Nc2ccc(F)cc2)C1 (configuration not stated) ?
PHOSPHO1 block: inactive; APOBEC3A inh: inactive; aDG glyco up: inactive; ALR H2O2 inh: inactive; A3G deaminase: inactive; rCAG binder: inactive

How did Cc1cccc2cc(COC(=O)c3ccccn3)c(=O)[nH]c12 do in these assays?
PHOSPHO1 block: inactive; APOBEC3A inh: inactive; aDG glyco up: inactive; ALR H2O2 inh: inactive; A3G deaminase: 40.4; rCAG binder: inactive; APOBEC3G confirm: inactive; UDG A3G counter: inactive

What do the screens show for `Cc1cc2nc(-c3ccc(SCC(=O)N4CCOCC4)nc3)[nH]c2cc1C`?
PHOSPHO1 block: inactive; APOBEC3A inh: inactive; aDG glyco up: inactive; ALR H2O2 inh: inconclusive; A3G deaminase: inactive; rCAG binder: inactive

What do the screens show for `CC1=C(C(=O)NC2CCCc3c2cnn3-c2cccc(C)c2C)OCCO1` (configuration not stated)?
PHOSPHO1 block: inactive; APOBEC3A inh: inactive; aDG glyco up: inactive; ALR H2O2 inh: inactive; A3G deaminase: inactive; rCAG binder: inactive

Results for CCn1c(CSc2nc3ccccc3[nH]2)n[nH]c1=S ?
PHOSPHO1 block: inactive; APOBEC3A inh: inactive; aDG glyco up: inactive; ALR H2O2 inh: 95.6; A3G deaminase: 46.4; APOBEC3G confirm: 54.5; UDG A3G counter: inactive

How did Cc1oc2c(cc(NS(=O)(=O)c3ccc(F)cc3)c3ccccc32)c1C(=O)O do in these assays?
PHOSPHO1 block: inactive; APOBEC3A inh: inactive; aDG glyco up: inactive; A3G deaminase: inactive; rCAG binder: inactive

How did CCN(CC)c1ccc(NC(=O)c2ccc(=O)[nH]c2)cc1S(=O)(=O)Nc1ccccc1OC do in these assays?
PHOSPHO1 block: inactive; APOBEC3A inh: inactive; aDG glyco up: inactive; ALR H2O2 inh: inactive; A3G deaminase: 56; rCAG binder: inactive; APOBEC3G confirm: 38; UDG A3G counter: inactive

What do the screens show for `COc1ccc(C2CC(=O)N3CN(c4ccc(C)c(Cl)c4)CSC3=C2C#N)cc1OC` (configuration not stated)?
PHOSPHO1 block: 81; APOBEC3A inh: inactive; aDG glyco up: inactive; ALR H2O2 inh: inactive; A3G deaminase: 45; rCAG binder: inactive; APOBEC3G confirm: inactive; UDG A3G counter: inactive

What do the screens show for `C[C@@H]1Cc2cc(O)c(O)c(O)c2C(=O)O1`?
rCAG binder: inactive

What do the screens show for `C=C(C)C(=O)Nc1cccc(C2=NOC3(C2)C[C@@H](C(N)=O)N(C(=O)CC(c2ccccc2)c2ccccc2)C3)c1` (some centres not stated)?
PHOSPHO1 block: inactive; APOBEC3A inh: inactive; aDG glyco up: inactive; A3G deaminase: 69.9; rCAG binder: inactive; APOBEC3G confirm: 71.2; UDG A3G counter: inactive

Results for COc1ccc(-n2nnc3c(SC(C(C)=O)C(=O)N(C)C)ncnc32)cc1 (configuration not stated) ?
PHOSPHO1 block: inactive; APOBEC3A inh: inactive; aDG glyco up: inactive; ALR H2O2 inh: inactive; A3G deaminase: 51.4; rCAG binder: inactive; APOBEC3G confirm: inactive; UDG A3G counter: inactive

Results for O=C1C2C3C=CC(CO)(O3)C2C(=O)N1c1ccccc1-c1ccccc1 (configuration not stated) ?
PHOSPHO1 block: inactive; APOBEC3A inh: inactive; aDG glyco up: inactive; ALR H2O2 inh: inactive; A3G deaminase: 60; APOBEC3G confirm: 69; UDG A3G counter: inactive

What do the screens show for `O=C(CSc1nnc(-c2ccccc2)n1-c1ccccc1)Nc1cccc2ccccc12`?
rCAG binder: inactive

How did CCOc1ccc(NC(=O)C(C)N2C(=O)c3ccccc3S2(=O)=O)cc1 (configuration not stated) do in these assays?
APOBEC3A inh: inactive; aDG glyco up: inactive; ALR H2O2 inh: inactive; A3G deaminase: inactive; rCAG binder: inactive

How did Cc1ccc(CNC(=O)Nc2cccs2)cc1 do in these assays?
PHOSPHO1 block: inactive; APOBEC3A inh: inactive; aDG glyco up: inactive; ALR H2O2 inh: inactive; A3G deaminase: inactive; rCAG binder: inactive

Results for C/C(=N\Nc1cccc2cccnc12)c1ccc(N)cc1 ?
PHOSPHO1 block: inactive; APOBEC3A inh: inactive; aDG glyco up: inactive; ALR H2O2 inh: inactive; A3G deaminase: 58.0; rCAG binder: inactive; APOBEC3G confirm: inactive

What do the screens show for `COc1cc(NC(=S)NCc2cccnc2)cc(OC)c1`?
PHOSPHO1 block: inactive; APOBEC3A inh: inactive; aDG glyco up: inactive; ALR H2O2 inh: inactive; A3G deaminase: inactive; rCAG binder: inactive

What do the screens show for `CCCCc1ccc(NC(=S)NCC2CCCO2)cc1` (configuration not stated)?
PHOSPHO1 block: inactive; APOBEC3A inh: inactive; aDG glyco up: inactive; A3G deaminase: inactive; rCAG binder: inactive

How did O=C(Nc1ccc(Cl)c(Cl)c1)c1cccc2c1-c1ccccc1C2=O do in these assays?
rCAG binder: inactive

Results for O=c1cc(CO)oc(C(Nc2ccccn2)c2ccsc2)c1O (configuration not stated) ?
PHOSPHO1 block: inactive; APOBEC3A inh: inactive; ALR H2O2 inh: inactive; A3G deaminase: inactive

What do the screens show for `COc1ccc(NC(=O)c2ccc(=O)[nH]c2)cc1S(=O)(=O)N1CCCCC1`?
PHOSPHO1 block: inactive; APOBEC3A inh: inactive; ALR H2O2 inh: inactive; A3G deaminase: inactive; rCAG binder: inactive

What do the screens show for `Cc1ccc(-c2ccc(SCC(=O)NC3CCCC3)nn2)cc1`?
PHOSPHO1 block: inactive; APOBEC3A inh: inactive; aDG glyco up: inactive; ALR H2O2 inh: inactive; A3G deaminase: inactive; rCAG binder: inactive

How did COc1ccc(-c2nnn3c2Cn2c4ccccc4c(=O)n2[C@@H](C)C3)cc1 do in these assays?
rCAG binder: inactive

Results for C=C(C)C(=O)Nc1cccc(C2=NOC3(C2)C[C@@H](C(N)=O)N(C(=O)/C=C/C=C/C)C3)c1 (some centres not stated) ?
PHOSPHO1 block: inactive; APOBEC3A inh: inactive; aDG glyco up: inactive; ALR H2O2 inh: inactive; A3G deaminase: 89.4; rCAG binder: inactive; APOBEC3G confirm: 93.4; UDG A3G counter: inactive

Results for CCOc1cc(/C=C2\CCCc3c2nc2ccccc2c3C(=O)O)ccc1OC ?
PHOSPHO1 block: inactive; APOBEC3A inh: inactive; aDG glyco up: inactive; ALR H2O2 inh: inactive; A3G deaminase: 47.8; rCAG binder: inactive; APOBEC3G confirm: inactive

How did Cc1cccc(N2CCN(C(=S)c3ccc([N+](=O)[O-])cc3)CC2)c1 do in these assays?
PHOSPHO1 block: inactive; APOBEC3A inh: inactive; aDG glyco up: inactive; ALR H2O2 inh: inactive; A3G deaminase: 55; rCAG binder: inactive; APOBEC3G confirm: 44; UDG A3G counter: inactive

How did COc1ccc(/C=C2/CN(Cc3ccc(OC)cc3OC)C3=N[C@H](c4ccccc4)CC(=O)N32)cc1 do in these assays?
rCAG binder: inactive

How did O=C(CSc1nccn1-c1ccccc1)NCc1ccc2c(c1)OCO2 do in these assays?
PHOSPHO1 block: inactive; APOBEC3A inh: inactive; aDG glyco up: inactive; ALR H2O2 inh: inactive; A3G deaminase: inactive; rCAG binder: inactive

How did CC1(C)Cc2c(C#N)c(SCC(=O)O)nc(N3CCOCC3)c2CO1 do in these assays?
APOBEC3A inh: inactive; aDG glyco up: inactive; ALR H2O2 inh: inactive; A3G deaminase: 61; rCAG binder: inactive; APOBEC3G confirm: inactive; UDG A3G counter: inactive
